Values without a mark were called inactive.
Compound: C#CCNC(=O)CCSSCCC(=O)NCCc1ccc(C=O)c(C=O)c1
Assay: lysine labeling ratio R10:1 (500 µM / 50 µM probe), SILAC-ABPP in living cells; higher = lower intrinsic lysine reactivity toward the probe, active = 2 or less
Details: HeLa; probe concentrations 500 vs 50 µM
In short: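 Each lysine carries an R value: the filtered median of MS1 peptide ratios of high probe to low probe, with the median then taken over forward and reverse replicates. These came from living SILAC light and heavy HeLa cells in PBS at room temperature labelled with an alkyne-tagged, disulfide-linked lysine probe at 500 µM or 50 µM, in forward and reverse swaps. The lysates were mixed, clicked to biotin-azide, trypsin-digested, captured on neutravidin, released by DTT, alkylated and run by LC-MS/MS on a TIMS-TOF Pro. The highest value allowed is 20.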

UniProt Q15149, sequence (Q15149 whole entry): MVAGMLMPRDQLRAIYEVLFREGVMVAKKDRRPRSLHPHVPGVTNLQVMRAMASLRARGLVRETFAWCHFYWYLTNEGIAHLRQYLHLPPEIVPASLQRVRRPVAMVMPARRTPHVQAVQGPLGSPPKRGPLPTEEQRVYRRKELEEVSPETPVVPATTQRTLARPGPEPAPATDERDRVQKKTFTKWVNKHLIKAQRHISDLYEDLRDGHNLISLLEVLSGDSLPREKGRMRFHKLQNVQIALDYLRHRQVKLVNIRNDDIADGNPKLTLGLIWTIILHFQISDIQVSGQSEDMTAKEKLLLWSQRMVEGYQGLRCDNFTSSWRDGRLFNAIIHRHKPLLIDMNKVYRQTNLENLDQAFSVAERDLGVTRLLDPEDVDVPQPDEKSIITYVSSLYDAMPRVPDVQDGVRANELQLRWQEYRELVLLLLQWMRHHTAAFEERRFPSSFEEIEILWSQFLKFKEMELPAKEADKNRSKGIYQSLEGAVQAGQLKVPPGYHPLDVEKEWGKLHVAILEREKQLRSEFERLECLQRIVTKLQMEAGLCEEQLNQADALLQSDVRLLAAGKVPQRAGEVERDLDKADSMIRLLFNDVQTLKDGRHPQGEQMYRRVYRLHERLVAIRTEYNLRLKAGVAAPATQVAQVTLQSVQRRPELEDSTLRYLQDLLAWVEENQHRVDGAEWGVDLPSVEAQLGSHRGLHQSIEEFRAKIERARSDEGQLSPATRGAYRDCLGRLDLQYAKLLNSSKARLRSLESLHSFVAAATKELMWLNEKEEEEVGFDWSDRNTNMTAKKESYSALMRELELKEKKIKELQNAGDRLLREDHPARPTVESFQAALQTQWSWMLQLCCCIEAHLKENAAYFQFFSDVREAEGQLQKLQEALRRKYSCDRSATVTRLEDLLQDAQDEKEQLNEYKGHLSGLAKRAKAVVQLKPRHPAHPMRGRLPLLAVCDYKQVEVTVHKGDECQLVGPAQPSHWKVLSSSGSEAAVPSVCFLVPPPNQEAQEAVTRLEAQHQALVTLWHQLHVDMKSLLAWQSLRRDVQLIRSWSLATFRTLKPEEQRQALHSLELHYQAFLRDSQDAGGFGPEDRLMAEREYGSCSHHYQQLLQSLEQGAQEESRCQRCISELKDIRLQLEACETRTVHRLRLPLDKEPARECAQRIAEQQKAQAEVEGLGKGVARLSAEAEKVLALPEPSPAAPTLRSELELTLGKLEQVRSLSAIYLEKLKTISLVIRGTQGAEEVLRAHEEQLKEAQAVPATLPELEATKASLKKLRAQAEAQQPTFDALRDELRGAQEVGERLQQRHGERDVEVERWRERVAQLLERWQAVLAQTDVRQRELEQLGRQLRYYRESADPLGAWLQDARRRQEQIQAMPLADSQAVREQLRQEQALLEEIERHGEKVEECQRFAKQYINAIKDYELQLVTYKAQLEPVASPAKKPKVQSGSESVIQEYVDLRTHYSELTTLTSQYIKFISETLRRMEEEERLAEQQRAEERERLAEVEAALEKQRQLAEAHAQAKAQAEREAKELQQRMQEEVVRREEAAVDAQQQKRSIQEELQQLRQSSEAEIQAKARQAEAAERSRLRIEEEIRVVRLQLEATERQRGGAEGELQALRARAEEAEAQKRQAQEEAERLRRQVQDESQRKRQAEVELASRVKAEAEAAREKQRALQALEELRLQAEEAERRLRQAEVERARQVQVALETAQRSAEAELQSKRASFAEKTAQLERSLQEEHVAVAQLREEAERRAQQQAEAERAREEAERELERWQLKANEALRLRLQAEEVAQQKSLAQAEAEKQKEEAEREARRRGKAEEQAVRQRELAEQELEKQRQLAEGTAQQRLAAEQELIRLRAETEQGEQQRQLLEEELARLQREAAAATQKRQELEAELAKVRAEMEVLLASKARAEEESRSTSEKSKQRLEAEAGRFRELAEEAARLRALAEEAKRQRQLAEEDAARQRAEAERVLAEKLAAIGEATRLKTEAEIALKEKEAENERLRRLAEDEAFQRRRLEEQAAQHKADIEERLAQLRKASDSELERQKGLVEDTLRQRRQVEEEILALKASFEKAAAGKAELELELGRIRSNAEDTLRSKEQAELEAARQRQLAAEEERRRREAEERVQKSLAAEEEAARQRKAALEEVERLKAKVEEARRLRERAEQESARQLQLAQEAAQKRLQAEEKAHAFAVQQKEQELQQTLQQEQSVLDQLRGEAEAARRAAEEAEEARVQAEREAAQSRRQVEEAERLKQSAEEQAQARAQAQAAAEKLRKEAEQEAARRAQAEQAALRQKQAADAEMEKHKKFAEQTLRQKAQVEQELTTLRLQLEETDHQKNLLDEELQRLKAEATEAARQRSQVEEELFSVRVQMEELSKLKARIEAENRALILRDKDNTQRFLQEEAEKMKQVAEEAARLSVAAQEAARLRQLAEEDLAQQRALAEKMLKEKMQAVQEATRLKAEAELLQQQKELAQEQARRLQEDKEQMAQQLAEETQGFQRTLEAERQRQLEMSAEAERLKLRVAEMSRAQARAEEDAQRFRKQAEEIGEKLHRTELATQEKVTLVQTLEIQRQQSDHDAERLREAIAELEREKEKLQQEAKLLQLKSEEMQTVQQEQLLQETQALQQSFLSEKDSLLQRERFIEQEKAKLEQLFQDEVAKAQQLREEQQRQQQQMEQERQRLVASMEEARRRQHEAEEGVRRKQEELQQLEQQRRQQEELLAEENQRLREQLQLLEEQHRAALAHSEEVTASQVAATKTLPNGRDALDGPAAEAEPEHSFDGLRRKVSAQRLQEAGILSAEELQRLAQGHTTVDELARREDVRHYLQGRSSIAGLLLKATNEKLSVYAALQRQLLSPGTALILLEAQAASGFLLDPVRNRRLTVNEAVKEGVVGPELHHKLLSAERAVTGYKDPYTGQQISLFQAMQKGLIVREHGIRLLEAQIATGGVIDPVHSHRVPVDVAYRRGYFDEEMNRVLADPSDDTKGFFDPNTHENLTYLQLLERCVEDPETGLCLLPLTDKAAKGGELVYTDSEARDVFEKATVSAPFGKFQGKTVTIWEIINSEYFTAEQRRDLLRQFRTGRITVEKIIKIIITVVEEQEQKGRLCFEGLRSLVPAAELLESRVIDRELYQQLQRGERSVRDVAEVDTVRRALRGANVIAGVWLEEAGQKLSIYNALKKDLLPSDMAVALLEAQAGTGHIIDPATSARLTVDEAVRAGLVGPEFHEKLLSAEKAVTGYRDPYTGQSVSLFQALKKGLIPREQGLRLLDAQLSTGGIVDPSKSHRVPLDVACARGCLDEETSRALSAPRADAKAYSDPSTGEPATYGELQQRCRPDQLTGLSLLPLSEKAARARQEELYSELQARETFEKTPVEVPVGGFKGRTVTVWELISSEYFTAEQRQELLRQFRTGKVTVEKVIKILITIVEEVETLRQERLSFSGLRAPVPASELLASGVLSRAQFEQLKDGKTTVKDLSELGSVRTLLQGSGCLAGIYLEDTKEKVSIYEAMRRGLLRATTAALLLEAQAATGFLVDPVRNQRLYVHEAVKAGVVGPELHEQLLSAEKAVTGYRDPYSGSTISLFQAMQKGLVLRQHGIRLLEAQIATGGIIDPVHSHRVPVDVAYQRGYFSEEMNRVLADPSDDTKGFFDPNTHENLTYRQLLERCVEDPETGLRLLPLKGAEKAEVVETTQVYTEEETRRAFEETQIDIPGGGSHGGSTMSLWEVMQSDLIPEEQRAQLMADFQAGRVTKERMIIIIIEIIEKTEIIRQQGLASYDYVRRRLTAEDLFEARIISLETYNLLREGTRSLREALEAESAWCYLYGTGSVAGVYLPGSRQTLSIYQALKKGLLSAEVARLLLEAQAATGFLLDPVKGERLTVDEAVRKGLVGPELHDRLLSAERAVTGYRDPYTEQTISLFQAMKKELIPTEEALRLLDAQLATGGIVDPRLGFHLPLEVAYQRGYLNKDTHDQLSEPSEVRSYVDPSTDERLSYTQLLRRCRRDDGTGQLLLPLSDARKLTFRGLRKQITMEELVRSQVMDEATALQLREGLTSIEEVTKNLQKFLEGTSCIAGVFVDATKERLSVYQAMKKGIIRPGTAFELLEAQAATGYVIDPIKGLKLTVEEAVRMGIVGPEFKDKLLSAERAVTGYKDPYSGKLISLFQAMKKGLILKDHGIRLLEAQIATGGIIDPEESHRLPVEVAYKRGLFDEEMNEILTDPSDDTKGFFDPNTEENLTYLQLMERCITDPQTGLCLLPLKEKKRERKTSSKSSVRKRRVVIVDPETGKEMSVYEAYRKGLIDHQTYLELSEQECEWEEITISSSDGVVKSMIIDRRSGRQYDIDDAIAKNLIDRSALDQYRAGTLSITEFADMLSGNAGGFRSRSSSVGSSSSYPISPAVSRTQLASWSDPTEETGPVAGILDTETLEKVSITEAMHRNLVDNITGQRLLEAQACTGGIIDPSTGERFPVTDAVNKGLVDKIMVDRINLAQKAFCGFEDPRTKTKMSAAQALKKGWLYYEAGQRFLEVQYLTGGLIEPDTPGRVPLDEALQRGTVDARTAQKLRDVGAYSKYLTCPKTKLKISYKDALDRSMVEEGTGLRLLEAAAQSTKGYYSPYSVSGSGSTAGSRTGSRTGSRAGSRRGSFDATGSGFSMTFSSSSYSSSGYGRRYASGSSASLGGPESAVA
UniProt P01889, sequence (P01889 whole entry, one chain of several): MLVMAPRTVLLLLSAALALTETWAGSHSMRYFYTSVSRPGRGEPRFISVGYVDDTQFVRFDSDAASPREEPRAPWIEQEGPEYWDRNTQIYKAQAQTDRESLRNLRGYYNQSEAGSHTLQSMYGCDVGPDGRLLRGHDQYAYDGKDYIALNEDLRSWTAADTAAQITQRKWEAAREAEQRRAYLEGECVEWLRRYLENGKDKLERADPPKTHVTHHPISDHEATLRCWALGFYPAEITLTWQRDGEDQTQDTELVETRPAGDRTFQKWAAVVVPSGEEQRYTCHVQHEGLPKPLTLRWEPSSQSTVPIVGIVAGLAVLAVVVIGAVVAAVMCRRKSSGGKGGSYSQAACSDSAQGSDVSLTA
UniProt P18859, sequence (P18859 whole entry): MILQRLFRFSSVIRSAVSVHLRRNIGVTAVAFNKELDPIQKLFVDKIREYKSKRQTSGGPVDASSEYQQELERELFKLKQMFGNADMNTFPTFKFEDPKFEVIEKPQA

Target | lysine labeling ratio R10:1
UniProt Q12884 (lysine site: K591) | 1.95 (active)
UniProt Q15149 (lysine site: K2099) | 4.12
ITGB1 (lysine site: K73) (UniProt P05556) | 2.27
SPTAN1 (lysine site: K250) (UniProt Q13813) | 1.09 (active)
UniProt Q15149 (lysine site: K2411) | 4.67
EEF2 (lysine site: K426) (UniProt P13639) | 3.49
EPRS (lysine site: K666) (UniProt P07814) | 0.985 (active)
ARPC2 (lysine site: K186) (UniProt O15144) | 1.46 (active)
PRDX1 (lysine site: K199) (UniProt Q06830) | 2.6
ANXA1 (lysine site: K214) (UniProt P04083) | 6.33
HSPA5 (lysine site: K185) (UniProt P11021) | 3.68
UniProt P16144 (lysine site: K151) | 1.53 (active)
UniProt Q14696 (lysine site: K222) | 3.35
UniProt Q13275 (lysine site: K581) | 3.3
SND1 (lysine site: K177) (UniProt Q7KZF4) | 0.9 (active)
SLC9A6 (lysine site: K61) (UniProt Q92581) | 4.56
HNRNPC (lysine site: K98) (UniProt P07910) | 3.25
CTNNA1 (lysine site: K748) (UniProt P35221) | 2.15
FAS (lysine site: K100) (UniProt P25445) | 1.44 (active)
UniProt Q15149 (lysine site: K1626) | 2.37

Target | lysine labeling ratio R10:1
UniProt Q15149 (lysine site: K4173) | 1.95 (active)
UniProt P05186 (lysine site: K346) | 0.557 (active)
NSUN2 (lysine site: K257) (UniProt Q08J23) | 1.71 (active)
MSLN (lysine site: K306) (UniProt Q13421) | 1.74 (active)
L1CAM (lysine site: K381) (UniProt P32004) | 14
UniProt P01893 (lysine site: K210) | 2.51
IQGAP1 (lysine site: K1128) (UniProt P46940) | 2.31
FBLN1 (lysine site: K649) (UniProt P23142) | 2.26
L1CAM (lysine site: K56) (UniProt P32004) | 3.74
HSP90B1 (lysine site: K733) (UniProt P14625) | 3.26
RCC2 (lysine site: K124) (UniProt Q9P258) | 1.8 (active)
ITGB1 (lysine site: K105) (UniProt P05556) | 6.92
UniProt P18859 (lysine site: K105) | 3.04
AKR1B1 (lysine site: K263) (UniProt P15121) | 8.32
SUB1 (lysine site: K53) (UniProt P53999) | 9.37
EPCAM (lysine site: K168) (UniProt P16422) | 6.35
P30462 (lysine site: K210) (UniProt P01889) | 2.33
UniProt Q9UKX5 (lysine site: K223) | 2.86
UniProt P61978 (lysine site: K422) | 4.02
PTPRB (lysine site: K718) (UniProt P23467) | 1.5 (active)
